# According to PubChem BioAssay (Tox21):
# Where “and” joins values, the source holds several entries; their conditions need not be identical. Identical values can stand only once. Results filed as inconclusive are left out. A call without a number means that no potency is given here. Some compounds were tested as several samples or in several runs, with calls that do not always agree. Calls of active or inactive are those of the source. Calls come from the whole dose curve; as a rule, active = well fitted cell-killing curve with a large enough effect in the repeat runs; inconclusive = weak or mixed curves, or effect the other way; inactive = flat fitted curve, though single readings scatter.
# Experiment: qHTS assay to identify small molecule agonists of the estrogen receptor beta (ER-beta) signaling pathway - cell viability counter screen (AID 1259380); note: nearly all actives have a fitted effect of over 30% in size
# Settings: ER-beta-bla HEK293T viability, CellTiter-Glo luminescence, 16 h; series mostly up to 92.4 µM; activity change, negative = cytotoxicity: at the top concentration
# Description: National Center for Advancing Translational Sciences [NCATS]
# NIH Chemical Genomics Center [NCGC]
# U.S. Environmental Protection Agency [EPA]
# National Institutes of Environmental Health Sciences [NIEHS]
# National Toxicology Program [NTP]
# U.S. Food and Drug Administration [FDA]
# Estrogen receptor (ER), a nuclear hormone receptor, plays an important role in development, metabolic homeostasis and reproduction. Two subtypes of ER, ER-alpha and ER-beta, have similar expression patterns with some uniqueness in both types. Endocrine disrupting chemicals (EDCs) and their interactions with steroid hormone receptors like ER causes disruption of normal endocrine function. To identify the compounds that activate ER signaling, an ER beta-UAS-bla GripTite cell line (Life Technologies, Madison, WI, USA) containing a beta-lactamase reporter gene under the control of an UAS response element was used to screen Tox21 10K compound library. The cytotoxicity of the Tox21 compound library against the ER-beta-bla cell line was tested in parallel by measuring the cell viability using CellTiter-Glo assay in the same wells.
# Tox21 Assay Protocol Summary:
# ER-beta-UAS-bla HEK293T cells were dispensed at 2,000 cells/5 uL of assay medium containing 2% charcoal stripped FBS per well into black wall/clear-bottom 1536-well plates using a Multidrop Combi (ThermoFisher Scientific, Waltham, MA) dispenser. After the assay plates were incubated at a 37C and 5% CO2 for 6 hr, 23 nL of compounds dissolved in DMSO, positive controls or DMSO only was transferred to the assay plate by a Pintool station (Kalypsys, San Diego, CA). The plates were incubated at 37C and 5% CO2 for 16 hr. Then 1 uL of LiveBLAzerTM B/G FRET substrate was added using a BioRAPTR FRD (Flying Reagent Dispenser, Aurora Discovery, San Diego, CA) and then the plates were incubated at room temperature for 2 hours, and fluorescence intensity was measured by an Envision plate reader (PerkinElmer, Shelton, CT). For cell viability readout that measures cytotoxicity, 4 uL/well of CellTiter-Glo reagent was added into the assay plates using a FRD. After 30 min incubation at room temperature, the luminescence intensity in the plates was measured using a ViewLux (PerkinElmer) plate reader.
# Potency is the fitted concentration of half-maximal effect.
SMILES,Potency,"activity change, negative = cytotoxicity"
COP(=S)(OC)Oc1ccc(Sc2ccc(OP(=S)(OC)OC)cc2)cc1,inactive,
O=C1C(Cl)=C(Cl)C(=O)c2ccccc21,27.4 µM (active) and 27.3 µM (active),
Cc1ccc(N=CN(C)C=Nc2ccc(C)cc2C)c(C)c1,54.7 µM (active) and 30.6 µM (active) and inactive,
COP(=S)(OC)Oc1ccc(S(=O)(=O)N(C)C)cc1,inactive,
CCOP(=O)(OCC)OCC,inactive,
C[C@]12CC[C@H]3[C@@H](CCC4=CC(=O)CC[C@@H]43)[C@@H]1CC[C@@H]2O,inactive,
CSc1nc(NC(C)C)nc(NC(C)C)n1,inactive,
Nc1ccc2ccccc2c1,,1.89% (inactive)
S=c1[nH]c2ccccc2[nH]1,inactive,
CNC(=S)S,inactive,
[CH3][Sn]([Cl])([Cl])[Cl],inactive,
CCCCCCCC[N+](C)(CCCCCCCC)CCCCCCCC,12.2 µM (active) and 27.3 µM (active) and 30.6 µM (active),
O=NN(c1ccccc1)c1ccccc1,inactive,
CCC[CH2][Sn]([Cl])([CH2]CCC)[CH2]CCC,1.22 µM (active) and 1.37 µM (active),
CC(C)Nc1nc(Cl)nc(NC(C)C)n1,inactive,
CC(C)(c1ccccc1)c1ccc(O)c(C(C)(C)c2ccccc2)c1,21.5 µM (active) and 30.6 µM (active),
CN(C)c1nc(=O)n(C2CCCCC2)c(=O)n1C,inactive,
C=C(C)C#N,inactive,
CCC[CH2][Sn]([Cl])([Cl])[CH2]CCC,981 nM (active) and 1.54 µM (active),
O=P(OCCCl)(OCCCl)OCCCl,,3.77% (inactive)

SMILES,Potency,"activity change, negative = cytotoxicity"
NC(=O)CN1CCCC1=O,inactive,
CNC(=O)Oc1cccc2c1OC(C)(C)C2,inactive,
C[N+](C)(C)CC(=O)[O-],inactive,
CC(C)CON=O,inactive,
CC(C)(c1ccc(OCC2CO2)cc1)c1ccc(OCC2CO2)cc1 (stereo not given),61.9 µM (active),
Clc1ccc(C(Cl)(Cl)Cl)cc1,,-2.9% (inactive)
COc1ccc(C=O)cc1OC,,-4.45% (inactive)
O=C1Nc2ccc(Cl)cc2C(c2ccccc2)=NC1O (stereo not given),,-14.1% (inactive)
CC(O)CN(CC(C)O)CC(C)O (stereo not given),inactive,
O=C1CCCO1,inactive,
C[N+](C)(C)CC(=O)O,inactive,
CC1CC(=O)O1 (stereo not given),inactive,
CCC/C=N/O,inactive,
N#Cc1c(Cl)c(Cl)c(Cl)c(C#N)c1Cl,8.47 µM (active) and 19.3 µM (active),
CCNCC,inactive,
ClC(Cl)(Cl)Br,inactive,
CCC1(c2ccc(N)cc2)CCC(=O)NC1=O (stereo not given),inactive,
CC(C)(O)C(=O)Nc1ccc([N+](=O)[O-])c(C(F)(F)F)c1,,-4.64% [at 42.5 µM] (inactive)
CCCCCCCCCCCCCl,inactive,
[Cl-].[Cl-].[Cl-].[Fe+3],inactive,
